The values below come from PubChem BioAssay (NCATS).

Molecules are shown by their SMILES. Records with an inconclusive call do not appear. Values without a mark were called inactive. Calls of active or inactive are those of the source. Calls come from the whole dose curve; as a rule, active = well fitted cell-killing curve with a large enough effect; inconclusive = small, poorly fitted or top-dose-only effect, or effect the other way; inactive = flat fitted curve, though single readings scatter.

What all share (assay): Primary qHTS to identify gynecologic anti-cancer compounds using libraries of approved drugs and bioactive compounds (AID 1345084); note: nearly all actives have a fitted effect of over 55% in size
Background: Quantitative high-throughput screening tests each substance at several concentrations.

One experiment has as its system C33A. As to conditions: Gynecologic cancer cell panel viability, ATPlite luminescence, 48 h; series mostly up to 57.5 µM. In outline:
(§1)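 ATP-based viability (ATPlite), 1,000 cells/well, 16 h pre-incubation, 48 h compound at 37 C, 5% CO2, 15 min RT before read.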
(ATP-based viability assays read luminescence as a measure of living cells.)

In the next experiment the test system is CAOV3. The following applies: Gynecologic cancer cell panel viability, ATPlite luminescence, 48 h; series mostly up to 57.5 µM. The gist of the method:
as §1

The test system of another experiment is HeLa. The following applies: Gynecologic cancer cell panel viability, ATPlite luminescence, 48 h; series mostly up to 57.5 µM. In outline: as §1
A further experiment relates to Hek293T. The following applies: Gynecologic cancer cell panel viability, ATPlite luminescence, 48 h, control line for the selectivity index; series mostly up to 57.5 µM. The gist of the method:
as §1

The next experiment deals with JEG-3. As to conditions: Gynecologic cancer cell panel viability, ATPlite luminescence, 48 h; series mostly up to 57.5 µM. The gist of the method: as §1
Another experiment relates to OV90. As to conditions: Gynecologic cancer cell panel viability, ATPlite luminescence, 48 h; series mostly up to 57.5 µM. In outline:
as §1

Another experiment relates to SKOV3. The following applies: Gynecologic cancer cell panel viability, ATPlite luminescence, 48 h; series mostly up to 57.5 µM. The gist of the method: as §1
The subject of another experiment is Tov-21-G. The following applies: Gynecologic cancer cell panel viability, ATPlite luminescence, 48 h; series mostly up to 57.5 µM. In outline: as §1
Another experiment concerns Tov112D. The following applies: Gynecologic cancer cell panel viability, ATPlite luminescence, 48 h; series mostly up to 57.5 µM. The gist of the method: as §1
For a further experiment, the system named is Es-2. The following applies: Gynecologic cancer cell panel viability, ATPlite luminescence, 48 h; series mostly up to 57.5 µM. The gist of the method: as §1
A further experiment has as its system PA-1. As to conditions: Gynecologic cancer cell panel viability, ATPlite luminescence, 48 h; series mostly up to 57.5 µM. The gist of the method:
as §1

For the next experiment, the system named is CASKI. As to conditions: Gynecologic cancer cell panel viability, ATPlite luminescence, 48 h; series mostly up to 57.5 µM. The gist of the method: as §1
Potency is the fitted concentration of half-maximal effect.

Consider `Cc1ccc(NC(=O)c2ccc(CN3CC[C@H](N(C)C)C3)c(C(F)(F)F)c2)cc1Nc1nccc(-c2cncnc2)n1`, for which the Potency entry in the experiment with C33A, with CAOV3, in the experiment with HeLa, in the experiment on Hek293T, with JEG-3 and in the experiment on SKOV3 was “inactive” each time. Besides, the Potency entry in the experiment on Tov-21-G and with Tov112D was “inactive” each time. In addition, the Potency with OV90 is 5.01 µM (active).
Turning to `CC(=O)OC12COC1CC(O)C1(C)C(=O)C(O)C3=C(C)C(OC(=O)C(O)C(NC(=O)OC(C)(C)C)c4ccccc4)CC(O)(C(OC(=O)c4ccccc4)C21)C3(C)C` (centres undefined), the Potency entry with C33A, in the experiment with CAOV3, in the experiment with JEG-3, with OV90, in the experiment on SKOV3 and in the experiment on Tov112D was “inactive” each time.
Consider `NC(=O)[C@H]1CCS[C@@H]2C[C@]3(CCCN3C(=O)Cc3ccc(NC(=O)COc4ccc(Cl)cc4Cl)cc3)C(=O)N12`, for which the Potency entry in the experiment on C33A, in the experiment on CAOV3, with Es-2 and in the experiment with OV90 was “inactive” in each case. The Potency in the experiment on HeLa is 31.6 µM (active); in the experiment on PA-1, 15.8 µM (active).
`COC(=O)Cc1cc2c(c([N+](=O)[O-])c1)N(C(=O)CC[C@H](N)C(=O)O)CC2`: the Potency entry in the experiment on C33A, with CAOV3, in the experiment with Es-2, in the experiment with HeLa, with Hek293T and in the experiment with JEG-3 was “inactive” throughout. Besides, the Potency result with OV90, in the experiment with PA-1, in the experiment with SKOV3, in the experiment on Tov-21-G and in the experiment with Tov112D was “inactive” in each case.
As to `CC(C)c1cccc2c(-c3ccccc3)cc(-c3ccc(-c4ccc(C(=O)O)cc4)[nH]3)nc12`, the Potency result with C33A, in the experiment with CAOV3, in the experiment with Es-2, in the experiment with HeLa, in the experiment with Hek293T and in the experiment with JEG-3 was “inactive” throughout. The Potency result with OV90, with PA-1 and in the experiment on SKOV3 was “inactive” each time.
Consider `N#Cc1ccc(-c2cnc3[nH]cc(NC(=O)c4cccnc4)c3c2)cc1`, for which the Potency entry with C33A, in the experiment on CAOV3, in the experiment on CASKI, with Hek293T, with JEG-3 and in the experiment with Tov112D was “inactive” each time.
For `CC(=O)O[C@@](C)(C(=O)/C=C/C(C)(C)O)[C@H]1[C@H](O)C[C@@]2(C)[C@@H]3CC=C4[C@@H](C=C(O)C(=O)C4(C)C)[C@]3(C)C(=O)C[C@]12C`, the Potency entry with C33A and in the experiment with JEG-3 was “inactive” throughout. Besides, the Potency in the experiment on CAOV3 was 0.282 µM (active); in the experiment on CASKI, 4.47 µM (active); in the experiment on HeLa, 2.51 µM (active); in the experiment with OV90 it was 4.47 µM (active); with PA-1, 11.2 µM (active); in the experiment on Tov-21-G, 2.82 µM (active).
As to `CO[C@H]1C[C@@H]2CC[C@@H](C)[C@@](O)(O2)C(=O)C(=O)N2CCCC[C@H]2C(=O)O[C@H]([C@H](C)C[C@@H]2CC[C@@H](OP(C)(C)=O)[C@H](OC)C2)CC(=O)[C@H](C)/C=C(\C)[C@@H](O)[C@@H](OC)C(=O)[C@H](C)C[C@H](C)/C=C/C=C/C=C/1C`, the Potency result in the experiment with C33A, with CAOV3, with Es-2, in the experiment with HeLa, with JEG-3 and with PA-1 was “inactive” throughout. Also, the Potency result in the experiment with SKOV3, in the experiment with Tov-21-G and with Tov112D was “inactive” in each case.
With `O=C(c1ccc(/C=C/c2n[nH]c3ccccc23)cc1)N1CCNCC1`, the Potency entry with C33A, with CAOV3 and in the experiment on Hek293T was “inactive” each time. The Potency in the experiment on HeLa is 2.24 µM (active); in the experiment with OV90, 8.91 µM (active); with PA-1, 8.91 µM (active).
Take `NC(=O)c1cnc(NCCc2ccc(O)c(Cl)c2)nc1NCc1ccccc1`: the Potency result with C33A, in the experiment with CAOV3, in the experiment on JEG-3 and in the experiment with OV90 was “inactive” in each case. Further, the Potency is 15.8 µM (active) in the experiment with Es-2; 25.1 µM (active) with HeLa; 20 µM (active) with Hek293T; 10 µM (active) in the experiment on PA-1; 7.94 µM (active) with Tov-21-G; 12.6 µM (active) in the experiment with Tov112D.
For `CN(C)C/C=C/C(=O)Nc1cc2c(Nc3ccc(F)c(Cl)c3)ncnc2cc1OC1CCOC1` (centres undefined), the figures for the Potency in the experiment with C33A, in the experiment on CAOV3 and in the experiment with Tov-21-G were 20 µM (active), 10 µM (active) and 5.62 µM (active), respectively. In addition, the Potency result with JEG-3 was “inactive”.
In the case of `Cc1ccc(S(=O)(=O)c2ccc([N+](=O)[O-])o2)cc1`, the Potency was 11.2 µM (active) in the experiment with C33A; 11.2 µM (active) in the experiment on CAOV3; 8.91 µM (active) with Es-2; 8.91 µM (active) in the experiment with Hek293T; 14.1 µM (active) with PA-1; 25.1 µM (active) in the experiment with SKOV3. The Potency with Tov-21-G is 7.94 µM (active).
As to `Cc1ccc(S(=O)(=O)Cc2nc(-c3ccc(C(=O)NCc4cccnc4)cc3)oc2C)cc1`, the Potency result with C33A, in the experiment on CAOV3, in the experiment with JEG-3 and in the experiment with OV90 was “inactive” throughout.
As to `C/C=C1\[C@H](O[C@@H]2O[C@H](CO)[C@@H](O)[C@H](O)[C@H]2O)OC=C2C(=O)OCCc3ccc(O)c(c3)Oc3ccc(cc3)CCOC(=O)C[C@H]21`, the Potency result in the experiment on C33A, in the experiment on CAOV3, with Es-2, in the experiment on HeLa, in the experiment on Hek293T and in the experiment with OV90 was “inactive” each time. Further, the Potency entry with PA-1, in the experiment with Tov-21-G and in the experiment with Tov112D was “inactive” each time.
